Source: PubChem BioAssay (EPA / NIEHS)
Results filed as inconclusive are left out. Activity calls are given as the source filed them. How the source made its calls, unless noted: active means hit-call score of the fitted dose curve at least 0.9, where 1 is the maximum; inconclusive means response in the unintended direction; inactive means score below 0.9.

Legend:
[1] = read-out: Cytochrome P450 2B6 (Homo sapiens) (UniProt P20813); experiment: CLD_CYP2B6_48hr: CellzDirect (CLD) Gene Expression Assay for xenobiotic metabolism (CYP2B6) at 48 hours (AID 2283699);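 further: actives raise transcript level above DMSO so potency reflects induction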
Method in brief: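 Primary human hepatocytes dosed daily for two days over multiple concentrations, 0.2% DMSO vehicle; CYP2B6 mRNA quantified at 48 h by qNPA chemiluminescence. Induction fitted as gain of signal versus DMSO; cytotoxicity annotated by morphology.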

[2] = read-out: xenobiotic metabolism (CYP1A2), CYP1A2 (gene 1544); experiment: CLD_CYP1A2_48hr: CellzDirect (CLD) Gene Expression Assay for xenobiotic metabolism (CYP1A2) at 48 hours (AID 2283703)
Method in brief: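 Primary human hepatocytes from two donor preparations were dosed daily for two days at multiple concentrations in 0.2% DMSO vehicle. CYP1A2 mRNA was measured at 48 hours by chemiluminescent quantitative nuclease protection assay, with gain of signal fitted versus DMSO and cytotoxicity annotated from morphology.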

[3] = read-out: organic anion transporter (SLCO1B1), SLCO1B1 (gene 10599); experiment: CLD_SLCO1B1_48hr: CellzDirect (CLD) Gene Expression Assay for organic anion transporter (SLCO1B1) at 48 hours (AID 2283707)
Method in brief: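 Primary human hepatocytes from two donor preparations dosed daily for two days with multiple concentrations, 0.2% DMSO vehicle. SLCO1B1 mRNA at 48 h by quantitative nuclease protection assay, chemiluminescence; gain-of-signal fitted versus DMSO.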

[4] = read-out: alkyl and aryl transferase (GSTA2), GSTA2 (gene 2939); experiment: CLD_GSTA2_48hr: CellzDirect (CLD) Gene Expression Assay for alkyl and aryl transferase (GSTA2) at 48 hours (AID 2283708);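 further: active means mRNA induction above DMSO vehicle baseline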
Method in brief: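 Primary human hepatocytes dosed daily for two days (0.2% DMSO vehicle), harvested at 48 h. GSTA2 mRNA induction measured by quantitative nuclease protection assay with chemiluminescent imaging, fitted for gain of signal relative to DMSO.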

[5] = read-out: glucuronosyltransferase (UGT1A1), UGT1A1 (gene 54658); experiment: CLD_UGT1A1_48hr: CellzDirect (CLD) Gene Expression Assay for glucuronosyltransferase (UGT1A1) at 48 hours (AID 2283709);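 further: actives increase expression relative to DMSO so potency refers to induction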
Method in brief: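 Human primary hepatocytes dosed daily for two days (0.2% DMSO vehicle), harvested at 48 h. UGT1A1 mRNA induction measured by quantitative nuclease protection assay with chemiluminescence; gain of signal versus DMSO; cytotoxicity flagged from morphology.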

[6] = read-out: sulfotransferase (SULT2A), SULT2A1 (gene 6822); experiment: CLD_SULT2A_48hr: CellzDirect (CLD) Gene Expression Assay for sulfotransferase (SULT2A) at 48 hours (AID 2283710);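 further: hits raise SULT2A1 transcript above the 0.2% DMSO vehicle baseline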
Method in brief: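 Primary human hepatocytes (two donor preparations) dosed daily for two days with chemicals at multiple concentrations, vehicle 0.2% DMSO; SULT2A1 mRNA induction at 48 h by quantitative nuclease protection assay, chemiluminescent read-out, fitted for gain of signal versus DMSO.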

[7] = CEETOX_H295R_MTT_cell_viability: Viability Assessment in the CeeTox HT-H295R MTT Assay (AID 2283718; active means hit-call score of the fitted dose curve at least 0.9, where 1 is the maximum; inactive means score below 0.9)
Method in brief: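 MTT reduction (0.5 mg/ml, 4 h at 37 C; absorbance at 570 and 650 nm) gave viability as background-corrected percent change versus controls. H295R cells had 48 h forskolin (10 uM) prestimulation, then 48 h chemical exposure at 0.1% DMSO.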

[8] = Tanguay_ZF_120hpf_ActivityScore_legacy: (Legacy) Oregon State University Tanguay Lab 120 Hour Post-fertilization zebrafish Assay Score for Activity (AID 2283742);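 on AC50: dechorionated Tropical 5D wild-type zebrafish embryos held singly per well; static exposure from 6 hpf until 120 hpf at 28 °C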
Method in brief: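 Embryos are staged, enzymatically dechorionated at 4 hpf, placed individually at 6 hpf, then held in test chemical (0.64% DMSO) at 28C until 120 hpf. Mortality and malformations are scored by brightfield, with non-mortality endpoints skipped for dead embryos.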

[9] = read-out: xenobiotic metabolism (CYP1A1), CYP1A1 (gene 1543); experiment: CLD_CYP1A1_48hr: CellzDirect (CLD) Gene Expression Assay for xenobiotic metabolism (CYP1A1) at 48 hours (AID 2283705)
Method in brief: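 Primary human hepatocytes from two donors dosed daily for two days at multiple concentrations, 0.2% DMSO vehicle; CYP1A1 mRNA induction at 48 h by qNPA chemiluminescence. Cytotoxicity noted by phase-contrast morphology.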

[10] = read-out: Cytochrome P450 2C19 (Homo sapiens) (UniProt P33261); experiment: CLD_CYP2C19_48hr: CellzDirect (CLD) Gene Expression Assay for xenobiotic metabolism (CYP2C19) at 48 hours (AID 2283700);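 further: fitted upward so actives raise CYP2C19 mRNA above the 0.2% DMSO vehicle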
Method in brief: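 Primary human hepatocytes (two donor preparations) dosed daily for two days, harvested at 48 h; CYP2C19 mRNA induction measured by qNPA chemiluminescence. Gain-of-signal fitted relative to 0.2% DMSO vehicle as baseline.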

[11] = read-out: HMG-CoA synthase (HMGCS2), HMGCS2 (gene 3158); experiment: CLD_HMGCS2_48hr: CellzDirect (CLD) Gene Expression Assay for HMG-CoA synthase (HMGCS2) at 48 hours (AID 2283711)
Method in brief: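 Primary human hepatocytes from two donors dosed daily for two days, 0.2% DMSO vehicle. HMGCS2 mRNA measured 48 h after dosing by quantitative nuclease protection assay with chemiluminescent read-out; induction fitted relative to DMSO, cytotoxicity flagged by microscopy.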

[12] = STM_H9_OrnithineISnorm_perc: Stemina devTOX quickPredict H9 human embryonic stem cell (hESC)-based Assay for Ornithine (ORN) Metabolite Biomarker, Normalized (AID 2283712; active means hit-call score of the fitted dose curve at least 0.9, where 1 is the maximum; inactive means score below 0.9;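 further: ornithine released into spent medium during last day measured by mass spectrometry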)
Method in brief: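 Cells: undifferentiated H9 hESC. Dosing: 72 h, media replaced every 24 h. Sample: final 24-h conditioned media, 40% acetonitrile. Read: UPLC-HRMS ornithine area vs 13C standard, % DMSO control.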

[13] = STM_H9_CystineISnorm_perc: Stemina devTOX quickPredict H9 human embryonic stem cell (hESC)-based Assay for Cystine (CYSS) Metabolite Biomarker, Normalized (AID 2283713; active means hit-call score of the fitted dose curve at least 0.9, where 1 is the maximum; inactive means score below 0.9)
Method in brief: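 Secreted cystine was measured by UPLC-HRMS in H9 hESC medium after 72h compound exposure with 24-hourly replenishment. Values are standard-normalized areas relative to 0.1% DMSO.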

[14] = ArunA_CellTiter_hNC: Viability Assessment in the ArunA Biomedical's Oris Neural Crest (hNC) Cell Migration Assay (AID 2283752)
Method in brief: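 Viability of embryonic neural crest stem cells from the H9 line is scored 72 h after dosing, with DMSO as negative control and baseline. A drop in CellTiter Aqueous One signal indicates cytotoxicity.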

[15] = tested on: Thyroperoxidase (TPO), gene 445522; experiment: CCTE_Simmons_GUA_TPO: CCTE's Guaiacol Assay for Thyroperoxidase (TPO) Inhibition, Simmons Lab (AID 2283750)
Method in brief: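 Porcine thyroid microsomes (25 ug) in 200mM potassium phosphate, preincubated 30 s at 37C with compound (8 concentrations, 5 nM–87.5 uM) and 35mM guaiacol; 1mM H2O2 starts reaction. Absorbance change at 450nm over first 80 s; loss of signal versus DMSO, three replicates.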

[16] = STM_H9_OrnCyssISnorm_ratio: Stemina devTOX quickPredict H9 human embryonic stem cell (hESC)-based Assay for Ornithine (ORN):Cystine (CYSS) Ratio (AID 2283714)
Method in brief: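 Steps: H9 hESCs in pluripotent state dosed 72h, medium plus compound renewed every 24h; conditioned medium from the final 24h deproteinized in 40% acetonitrile; ORN and CYSS quantified by UPLC-HRMS with C13 spike-ins; ratio relative to vehicle.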

Measured: AC50

Cytochrome P450 2C19 (Homo sapiens), sequence (P33261 whole entry, looked up): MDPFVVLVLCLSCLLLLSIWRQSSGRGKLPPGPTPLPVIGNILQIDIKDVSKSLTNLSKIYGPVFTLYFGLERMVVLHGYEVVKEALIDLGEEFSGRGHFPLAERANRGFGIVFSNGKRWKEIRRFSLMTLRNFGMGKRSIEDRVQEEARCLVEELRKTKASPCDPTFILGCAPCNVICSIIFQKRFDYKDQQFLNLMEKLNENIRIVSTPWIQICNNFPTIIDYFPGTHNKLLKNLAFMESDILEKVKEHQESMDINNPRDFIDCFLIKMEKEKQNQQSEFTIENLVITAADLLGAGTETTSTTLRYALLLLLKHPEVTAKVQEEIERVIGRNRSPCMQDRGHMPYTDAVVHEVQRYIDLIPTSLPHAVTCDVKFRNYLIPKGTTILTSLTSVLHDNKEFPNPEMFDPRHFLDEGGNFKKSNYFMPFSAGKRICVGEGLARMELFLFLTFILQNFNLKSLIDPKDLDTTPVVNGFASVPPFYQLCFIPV

C#CCC1=C(C)C(OC(=O)C2C(C=C(C)C)C2(C)C)CC1=O (configuration not stated)
inactive: [3] | [4] | [6] | [7] | [8]
active: [1] 4.91 µM | [2] 20 µM | [5] 3.87 µM

O=c1ccc(=O)[nH][nH]1
inactive: [3] | [8]

CCOP(=O)(SC(C)CC)N1CCSC1=O (configuration not stated)
active: [1] 2.05 µM | [2] 4.51 µM
inactive: [3] | [4] | [5] | [6] | [8]

CCOP(=S)(OCC)OC(Cl)C(Cl)(Cl)Cl (configuration not stated)
active: [1] 0.0135 µM | [2] 9.25 µM | [5] 4.19 µM
inactive: [9] | [4] | [8]

Cc1cc(C2CC2)nc(Nc2ccccc2)n1
active: [1] 1.09 µM | [2] 3.97 µM | [8] 62.8 µM
inactive: [4] | [5] | [6]

CC1=NNC(=O)N(/N=C/c2cccnc2)C1
inactive: [10] | [4] | [5] | [11] | [12] | [13] | [8] | [14]
active: [2] 8.29 µM

CSc1nnc(C(C)(C)C)c(=O)n1N
active: [1] 20 µM | [2] 2.97 µM | [12] 0.0961 µM
inactive: [5] | [13] | [7]

CCc1cccc(C)c1N(C(=O)CCl)C(C)COC (configuration not stated)
active: [1] 0.969 µM | [9] 20 µM
inactive: [2] | [4] | [5] | [6] | [7] | [8]

COP(=O)(OC)C(O)C(Cl)(Cl)Cl (configuration not stated)
active: [5] 0.0665 µM
inactive: [4] | [11] | [8]

CCCOCC(=Nc1ccc(Cl)cc1C(F)(F)F)n1ccnc1
inactive: [1] | [5] | [7] | [8]
active: [2] 0.687 µM | [4] 20 µM

CCOP(=S)(OCC)Oc1ccc([N+](=O)[O-])cc1
active: [1] 1.13 µM | [2] 2.97 µM | [5] 2.67 µM | [6] 5.32 µM
inactive: [11] | [7] | [8]

CCOC(=O)CC(SP(=O)(OC)OC)C(=O)OCC (configuration not stated)
inactive: [2] | [3] | [4] | [5] | [6] | [8] | [15]
active: [1] 20 µM

Nc1nc(N)nc(NC2CC2)n1
inactive: [4] | [7] | [8]

CNC(=O)ON=C(SC)C(=O)N(C)C
inactive: [10] | [2] | [9] | [4] | [5] | [11] | [7] | [8]

C[Si](Cn1cncn1)(c1ccc(F)cc1)c1ccc(F)cc1
inactive: [5] | [6] | [7]
active: [1] 0.051 µM | [2] 1.89 µM | [12] 76.6 µM | [13] 30.2 µM | [16] 50.7 µM | [8] 35.9 µM

CC1(C(=O)Nc2ccc(O)c(Cl)c2Cl)CCCCC1
inactive: [10] | [4] | [5] | [7] | [8]

CSc1nc(NC(C)C)nc(NC(C)C)n1
active: [1] 3.24 µM | [2] 1.64 µM | [12] 0.22 µM | [13] 0.234 µM | [16] 0.237 µM
inactive: [4] | [5] | [6] | [7] | [8]

CCc1cccc(CC)c1N(COC)C(=O)CCl
active: [1] 3.01 µM | [4] 32.1 µM | [8] 27.6 µM
inactive: [2] | [3] | [5]

CC(C)N(C(=O)SCC(Cl)=C(Cl)Cl)C(C)C
inactive: [2] | [4] | [5] | [6] | [11] | [8]
active: [1] 3.91 µM | [13] 12.4 µM | [16] 12.2 µM
